From PubChem BioAssay AID1159580 (chemical genetic matrix, 2015)
About 2,000 (36%) of roughly 5,500 compounds were called active. Another 18% or so got no clear call; they are omitted. Rule as the data show it: active = normalized growth mostly below about 0.91 (no sharp cut-off); inconclusive = no clear call, values can overlap the other calls; inactive = mostly above about 0.92. Some of the results follow.

Assay: chemical genetic growth profiling, strain panel (AID 1159580);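 also: tested at 20 µM; growth read once vehicle control cultures reached saturation at 30 °C; 1 = growth at the plate median or of vehicle wells; lower values mean less growth of the strain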
Details: growth OD
[1] = S. cerevisiae deletion strains, locus YAR019C, strain CDC15, active compounds read low
[2] = S. cerevisiae deletion strains, locus YBL105C, strain PKC1, active compounds read low
[3] = S. cerevisiae deletion strains, locus YBR135W, strain CKS1, active compounds read low
[4] = S. cerevisiae deletion strains, locus YBR136W, strain MEC1, active compounds read low
[5] = S. cerevisiae deletion strains, locus YBR160W, strain CDC28, active compounds read low
[6] = S. cerevisiae deletion strains, locus YDL017W, strain CDC7, active compounds read low
[7] = S. cerevisiae deletion strains, locus YDL028C, strain MPS1, active compounds read low
[8] = S. cerevisiae deletion strains, locus YDL101C, strain DUN1, active compounds read low
[9] = S. cerevisiae deletion strains, locus YDL108W, strain KIN28, active compounds read low
[10] = S. cerevisiae deletion strains, locus YDL132W, strain cdc53, active compounds read low
[11] = S. cerevisiae deletion strains, locus YDL214C, strain PRR2, active compounds read low
[12] = S. cerevisiae deletion strains, locus YDR052C, strain DBF4, active compounds read low
[13] = S. cerevisiae deletion strains, locus YDR054C, strain cdc34, active compounds read low
[14] = S. cerevisiae deletion strains, locus YDR226W, strain ADK1, active compounds read low
[15] = S. cerevisiae deletion strains, locus YDR477W, strain SNF1, active compounds read low
[16] = S. cerevisiae deletion strains, locus YER123W, strain YCK3, active compounds read low
[17] = S. cerevisiae deletion strains, locus YER133W, strain GLC7, active compounds read low
[18] = S. cerevisiae deletion strains, locus YFL009W, strain cdc4, active compounds read low
[19] = S. cerevisiae deletion strains, locus YFL029C, strain CAK1, active compounds read low
[20] = S. cerevisiae deletion strains, locus YFR003C, strain YPI1, active compounds read low
[21] = S. cerevisiae deletion strains, locus YFR019W, strain FAB1, active compounds read low
[22] = S. cerevisiae deletion strains, locus YFR028C, strain CDC14, active compounds read low
[23] = S. cerevisiae deletion strains, locus YGR040W, strain KSS1, active compounds read low
[24] = S. cerevisiae deletion strains, locus YGR052W, strain FMP48, active compounds read low
[25] = S. cerevisiae deletion strains, locus YGR092W, strain DBF2, active compounds read low
[26] = S. cerevisiae deletion strains, locus YHR030C, strain SLT2, active compounds read low
[27] = S. cerevisiae deletion strains, locus YHR079C, strain IRE1, active compounds read low
[28] = S. cerevisiae deletion strains, locus YHR082C, strain KSP1, active compounds read low
[29] = S. cerevisiae deletion strains, locus YHR205W, strain SCH9, active compounds read low
[30] = S. cerevisiae deletion strains, locus YIL147C, strain SLN1, active compounds read low
[31] = S. cerevisiae deletion strains, locus YJL095W, strain BCK1, active compounds read low
[32] = S. cerevisiae deletion strains, locus YJL128C, strain PBS2, active compounds read low
[33] = S. cerevisiae deletion strains, locus YJL157C, strain FAR1, active compounds read low
[34] = S. cerevisiae deletion strains, locus YJR016C, strain ILV3, active compounds read low
[35] = S. cerevisiae deletion strains, locus YJR066W, strain TOR1 (second series), active compounds read low
[36] = S. cerevisiae deletion strains, locus YJR066W, strain TOR1, active compounds read low
[37] = S. cerevisiae deletion strains, locus YKL048C, strain ELM1, active compounds read low
[38] = S. cerevisiae deletion strains, locus YKL067W, strain YNK1, active compounds read low
[39] = S. cerevisiae deletion strains, locus YKL101W, strain HSL1, active compounds read low
[40] = S. cerevisiae deletion strains, locus YKL193C, strain SDS22, active compounds read low
[41] = S. cerevisiae deletion strains, locus YKL203C, strain TOR2, active compounds read low
[42] = S. cerevisiae deletion strains, locus YLR113W, strain HOG1, active compounds read low
[43] = S. cerevisiae deletion strains, locus YLR133W, strain CKI1, active compounds read low
[44] = S. cerevisiae deletion strains, locus YLR403W, strain SFP1, active compounds read low
[45] = S. cerevisiae deletion strains, locus YML070W, strain DAK1, active compounds read low
[46] = S. cerevisiae deletion strains, locus YMR001C, strain CDC5, active compounds read low
[47] = S. cerevisiae deletion strains, locus YMR205C, strain PFK2 (second series), active compounds read low
[48] = S. cerevisiae deletion strains, locus YMR277W, strain FCP1, active compounds read low
[49] = S. cerevisiae deletion strains, locus YNL006W, strain LST8, active compounds read low
[50] = S. cerevisiae deletion strains, locus YNL020C, strain ARK1, active compounds read low
[51] = S. cerevisiae deletion strains, locus YNL161W, strain CBK1, active compounds read low
[52] = S. cerevisiae deletion strains, locus YNL183C, strain NPR1, active compounds read low
[53] = S. cerevisiae deletion strains, locus YNL207W, strain RIO2, active compounds read low
[54] = S. cerevisiae deletion strains, locus YNL222W, strain SSU72, active compounds read low
[55] = S. cerevisiae deletion strains, locus YNL307C, strain MCK1 (second series), active compounds read low
[56] = S. cerevisiae deletion strains, locus YOL078W, strain AVO1, active compounds read low
[57] = S. cerevisiae deletion strains, locus YOL136C, strain PFK27, active compounds read low
[58] = S. cerevisiae deletion strains, locus YOR061W, strain CKA2, active compounds read low
[59] = S. cerevisiae deletion strains, locus YOR119C, strain RIO1, active compounds read low
[60] = S. cerevisiae deletion strains, locus YOR231W, strain MKK1, active compounds read low
[61] = S. cerevisiae deletion strains, locus YOR329C, strain SCD5, active compounds read low
[62] = S. cerevisiae deletion strains, locus YPL031C, strain PHO85, active compounds read low
[63] = S. cerevisiae deletion strains, locus YPL153C, strain RAD53, active compounds read low
[64] = S. cerevisiae deletion strains, locus YPL204W, strain HRR25, active compounds read low
[65] = S. cerevisiae deletion strains, locus YPL209C, strain IPL1, active compounds read low
[66] = S. cerevisiae deletion strains, locus YPL256C, strain CLN2, active compounds read low
[67] = S. cerevisiae deletion strains, locus YPR025C, strain CCL1, active compounds read low
[68] = S. cerevisiae deletion strains, locus YPR106W, strain ISR1, active compounds read low
[69] = S. cerevisiae deletion strains, locus YPR111W, strain DBF20, active compounds read low
[70] = S. cerevisiae deletion strains, strain NNK1, active compounds read low
[71] = S. cerevisiae deletion strains, strain TSCII, active compounds read low
[72] = S. cerevisiae deletion strains, locus YAL013W, strain DEP1, active compounds read low
[73] = S. cerevisiae deletion strains, locus YBR229C, strain ROT2, active compounds read low
[74] = S. cerevisiae deletion strains, locus YDR150W, strain NUM1, active compounds read low
[75] = S. cerevisiae deletion strains, locus YEL061C, strain CIN8, active compounds read low
[76] = S. cerevisiae deletion strains, locus YGR078C, strain PAC10, active compounds read low
[77] = S. cerevisiae deletion strains, locus YHR087W, strain rtc3, active compounds read low
[78] = S. cerevisiae deletion strains, locus YJR043C, strain POL32, active compounds read low
[79] = S. cerevisiae deletion strains, locus YJR075W, strain HOC1, active compounds read low
[80] = S. cerevisiae deletion strains, locus YLR039C, strain RIC1, active compounds read low
[81] = S. cerevisiae deletion strains, locus YLR058C, strain SHM2 (second series), active compounds read low
[82] = S. cerevisiae deletion strains, locus YLR085C, strain ARP6, active compounds read low
[83] = S. cerevisiae deletion strains, locus YLR262C, strain YPT6, active compounds read low
[84] = S. cerevisiae deletion strains, locus YML094W, strain GIM5, active compounds read low
[85] = S. cerevisiae deletion strains, locus YMR219W, strain ESC1, active compounds read low
[86] = S. cerevisiae deletion strains, locus YMR263W, strain SAP30, active compounds read low
[87] = S. cerevisiae deletion strains, locus YMR307W, strain GAS1, active compounds read low
[88] = S. cerevisiae deletion strains, locus YNL153C, strain GIM3, active compounds read low
[89] = S. cerevisiae deletion strains, locus YNL298W, strain CLA4 (second series), active compounds read low
[90] = S. cerevisiae deletion strains, locus YNL322C, strain KRE1, active compounds read low
[91] = S. cerevisiae deletion strains, locus YNR030W, strain Alg12, active compounds read low
[92] = S. cerevisiae deletion strains, locus YPL055C, strain LGE1, active compounds read low
[93] = S. cerevisiae deletion strains, locus YPL241C, strain CIN2, active compounds read low
[94] = S. cerevisiae deletion strains, locus YPR135W, strain CTF4, active compounds read low

Measured: normalized growth

N#CC1=C(N)C(C#N)(C#N)C2(CCCCC2)C2CCCC=C12 (configuration not stated)
inactive: [1] 0.984 | [2] 0.982 | [3] 0.979 | [4] 0.982 | [5] 0.982 | [6] 0.98 | [7] 0.985 | [8] 0.983 | [9] 0.988 | [10] 0.98 | [11] 0.993 | [12] 0.977 | [13] 0.973 | [14] 0.983 | [15] 0.982 | [16] 0.984 | [17] 0.978 | [18] 0.978 | [19] 0.973 | [20] 0.985 | [21] 0.985 | [22] 0.985 | [23] 0.971 | [24] 1.05 | [25] 0.958 | [26] 0.972 | [27] 0.989 | [28] 0.975 | [29] 0.953 | [30] 0.985 | [31] 0.951 | [32] 0.961 | [33] 0.991 | [34] 0.989 | [35] 0.969 | [36] 0.968 | [37] 0.985 | [38] 1 | [39] 0.98 | [40] 0.981 | [41] 1.02 | [42] 0.959 | [43] 1 | [44] 0.979 | [45] 0.989 | [46] 0.98 | [47] 1 | [48] 0.985 | [49] 0.99 | [50] 0.998 | [51] 0.979 | [52] 0.963 | [53] 0.971 | [54] 0.982 | [55] 0.995 | [56] 0.979 | [57] 0.99 | [58] 1 | [59] 0.995 | [60] 0.973 | [61] 0.979 | [62] 0.978 | [63] 0.96 | [64] 0.971 | [65] 0.988 | [66] 0.965 | [67] 0.98 | [68] 0.986 | [69] 0.987 | [70] 0.985 | [71] 0.979

COc1cc(N=Cc2ccc3c(c2)OCO3)c(OC)cc1Cl
inactive: [72] 1.01 | [73] 1.01 | S. cerevisiae deletion strains, locus YCL061C, strain MRC1, active compounds read low 1 | [8] 0.984 | [74] 0.91 | [75] 1.04 | [76] 0.994 | S. cerevisiae deletion strains, locus YGR229C, strain SMI1, active compounds read low 1.01 | [26] 0.982 | [77] 0.989 | [78] 1 | [79] 0.983 | [80] 0.97 | [81] 1 | [82] 1.04 | [83] 0.99 | [84] 1.02 | [85] 0.991 | [86] 0.939 | [87] 1.05 | S. cerevisiae deletion strains, locus YNL128W, strain TEP1, active compounds read low 1.01 | [88] 0.988 | [89] 1.01 | [90] 1 | [91] 1.01 | [92] 0.998 | [93] 1.02 | [94] 0.973

COC(=O)c1cc(OC)c(OC)cc1NS(=O)(=O)c1ccc(C)cc1
inactive: [72] 1.01 | [73] 0.996 | [8] 0.994 | [74] 0.933 | [75] 1.01 | [76] 0.989 | [26] 0.959 | [77] 1 | [78] 0.985 | [79] 0.991 | S. cerevisiae deletion strains, locus YKL190W, strain CNB1, active compounds read low 1 | [80] 0.961 | [81] 1.01 | [82] 1.03 | [83] 0.891 | [84] 1.03 | [85] 1 | [86] 0.971 | [87] 0.959 | [88] 0.987 | [89] 0.962 | [90] 1 | [91] 0.996 | [92] 0.894 | [93] 1.01 | [94] 0.93 | S. cerevisiae strains, strain wild type, active compounds read low 0.99

COc1cc(N=Cc2cc(Cl)cc(Cl)c2OC(=O)c2cc(OC)c(OC)c(OC)c2)c(OC)cc1Cl
active: [11] 0.369 | [15] 0.31 | [16] 0.212 | [17] 0.398 | [21] 0.34 | [23] 0.381 | [24] 0.235 | [25] 0.183 | [26] 0.145 | [27] 0.161 | [28] 0.176 | [29] 0.202 | [31] 0.177 | [33] 0.32 | [35] 0.463 | [36] 0.148 | [37] 0.458 | [38] 0.392 | [39] 0.346 | [41] 0.345 | [42] 0.243 | [43] 0.354 | [44] 0.244 | [45] 0.317 | [47] 0.421 | [50] 0.335 | [52] 0.235 | [55] 0.238 | [57] 0.273 | [58] 0.346 | [59] 0.307 | [60] 0.207 | [62] 0.292 | [63] 0.279 | [64] 0.312 | [66] 0.215
inactive: [1] 0.965 | [2] 0.977 | [3] 0.969 | [4] 0.974 | [5] 0.968 | [6] 0.981 | [7] 0.959 | [8] 0.962 | [9] 0.945 | [10] 0.966 | [12] 0.989 | [13] 0.98 | [14] 0.947 | [18] 0.956 | [19] 0.971 | [20] 0.975 | [22] 0.962 | [30] 0.977 | [32] 0.937 | [34] 0.987 | [40] 0.972 | [46] 0.963 | [48] 0.954 | [49] 0.982 | [51] 0.98 | [53] 0.977 | [54] 0.958 | [56] 0.969 | [61] 0.981 | [65] 0.977 | [67] 0.974 | [68] 0.962 | [69] 0.943 | [70] 0.98 | [71] 0.96
